Reference: the supplement of paper PMC10849652
Of roughly 7,900 targets only a part is listed; those with a hit were picked by preference. About 0.6% of all pairs of compound and target were hits. Values without a mark were called inactive.

How the values were obtained:
Experiment in all cases: log2 fold change, soluble protein after heating vs DMSO (PISA); higher = thermal stabilisation; K562 cells, 10 uM, 30 min; active = over 0.2 and 3.5 SD of the protein, either way, in both replicates (recomputed)
[1] = compound: C1=CC=C(C=C1)[C@H](COC2=CC3=C(C=C2)NC(=O)N3)NC(=O)C4=CC=CN(C4=O)CC5=CC(=C(C=C5)F)F
Procedure, shortened: (§1)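 Thermal stability values are relative to control samples and come from duplicates. They are expressed as log2 fold changes. For measurement, K562 cells (2×10^6 cells/mL) received 10 μM compound for 30 min, and aliquots were heated for 3 min over 48°C-58°C, pooled, and extracted at 4°C in PBS with 0.5% NP-40. Soluble protein, the supernatant after 21,000xg for 90 min, was quantified by TMTpro 16plex LC-MS/MS with equalised channel sums.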

[2] = compound: CC1=C(SC2=C1C(=N[C@H](C3=NN=C(N32)C)CC(=O)N)C4=CC=C(C=C4)Cl)C
Procedure, shortened: as §1

[3] = compound: CC1=C2C(=CC=C1)N=C(N(C2=O)C3=CC=CC=C3C)CN4C=NC5=C(N=CN=C54)N
Procedure, shortened: as §1

[4] = compound: Cc1sc2c(c1C)C(c1ccc(Cl)cc1)=N[C@@H](CC(=O)OC(C)(C)C)c1nnc(C)n1-2
Procedure, shortened: as §1

[5] = compound: c1ccc([C@@H]2C[C@H]2NC2CCNCC2)cc1
Procedure, shortened: as §1

UniProt Q53T59, sequence (Q53T59 whole entry, looked up): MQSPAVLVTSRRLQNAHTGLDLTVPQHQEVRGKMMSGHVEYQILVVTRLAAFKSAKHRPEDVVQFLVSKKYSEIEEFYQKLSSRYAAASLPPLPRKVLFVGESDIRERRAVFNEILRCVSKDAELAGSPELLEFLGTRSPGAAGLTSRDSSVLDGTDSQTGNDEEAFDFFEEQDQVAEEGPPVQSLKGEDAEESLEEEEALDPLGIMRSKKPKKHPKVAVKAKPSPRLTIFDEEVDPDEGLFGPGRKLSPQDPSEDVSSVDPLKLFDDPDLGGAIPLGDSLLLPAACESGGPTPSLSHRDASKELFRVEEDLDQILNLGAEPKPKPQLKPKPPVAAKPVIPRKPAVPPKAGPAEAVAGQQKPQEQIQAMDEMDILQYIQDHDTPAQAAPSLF
UniProt Q96SL8, sequence (Q96SL8 whole entry, looked up): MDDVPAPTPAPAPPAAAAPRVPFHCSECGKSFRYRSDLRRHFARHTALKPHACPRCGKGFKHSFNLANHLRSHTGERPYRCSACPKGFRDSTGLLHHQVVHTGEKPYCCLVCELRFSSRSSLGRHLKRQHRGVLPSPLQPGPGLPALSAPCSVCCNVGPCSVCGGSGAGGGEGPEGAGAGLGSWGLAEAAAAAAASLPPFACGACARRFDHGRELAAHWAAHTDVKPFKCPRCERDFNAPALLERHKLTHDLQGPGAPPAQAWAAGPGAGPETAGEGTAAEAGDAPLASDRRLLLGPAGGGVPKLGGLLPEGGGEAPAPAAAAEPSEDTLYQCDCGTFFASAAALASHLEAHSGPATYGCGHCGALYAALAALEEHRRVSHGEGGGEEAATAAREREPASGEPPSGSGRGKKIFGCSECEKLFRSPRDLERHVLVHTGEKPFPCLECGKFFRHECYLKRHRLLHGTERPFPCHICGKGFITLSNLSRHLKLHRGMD
UniProt P04066, sequence (P04066 whole entry, looked up): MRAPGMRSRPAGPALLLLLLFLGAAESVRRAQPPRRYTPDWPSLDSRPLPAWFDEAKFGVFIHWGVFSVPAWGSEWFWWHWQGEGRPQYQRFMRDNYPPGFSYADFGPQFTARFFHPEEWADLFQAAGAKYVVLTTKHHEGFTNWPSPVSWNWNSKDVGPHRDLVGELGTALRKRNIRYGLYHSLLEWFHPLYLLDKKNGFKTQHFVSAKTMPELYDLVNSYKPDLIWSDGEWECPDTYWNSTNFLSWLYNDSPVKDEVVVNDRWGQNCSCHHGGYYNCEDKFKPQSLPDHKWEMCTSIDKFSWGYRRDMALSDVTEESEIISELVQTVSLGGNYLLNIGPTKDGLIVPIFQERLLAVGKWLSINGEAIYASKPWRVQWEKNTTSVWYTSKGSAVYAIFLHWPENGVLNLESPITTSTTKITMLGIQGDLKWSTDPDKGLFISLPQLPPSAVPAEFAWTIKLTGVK
UniProt P23327, sequence (P23327 whole entry, looked up): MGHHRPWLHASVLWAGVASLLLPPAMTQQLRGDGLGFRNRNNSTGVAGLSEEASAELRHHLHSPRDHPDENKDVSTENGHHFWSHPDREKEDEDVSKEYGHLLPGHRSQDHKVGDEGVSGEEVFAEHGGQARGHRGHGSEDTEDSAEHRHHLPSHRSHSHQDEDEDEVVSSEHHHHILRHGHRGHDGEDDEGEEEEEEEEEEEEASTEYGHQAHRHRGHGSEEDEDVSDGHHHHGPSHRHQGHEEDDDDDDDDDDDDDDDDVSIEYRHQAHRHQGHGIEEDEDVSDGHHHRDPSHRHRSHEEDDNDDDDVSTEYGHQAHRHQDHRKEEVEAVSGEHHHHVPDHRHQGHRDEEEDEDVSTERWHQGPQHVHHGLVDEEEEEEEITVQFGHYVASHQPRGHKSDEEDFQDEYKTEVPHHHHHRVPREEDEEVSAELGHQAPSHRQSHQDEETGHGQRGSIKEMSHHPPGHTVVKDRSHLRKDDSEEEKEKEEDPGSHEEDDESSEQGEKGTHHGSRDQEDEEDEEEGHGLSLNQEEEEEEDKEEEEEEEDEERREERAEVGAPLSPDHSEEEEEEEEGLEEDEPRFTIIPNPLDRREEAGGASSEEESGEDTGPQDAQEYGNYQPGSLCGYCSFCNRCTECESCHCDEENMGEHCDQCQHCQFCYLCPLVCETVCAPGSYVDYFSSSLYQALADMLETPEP
UniProt Q9UQC2, sequence (Q9UQC2 whole entry, looked up): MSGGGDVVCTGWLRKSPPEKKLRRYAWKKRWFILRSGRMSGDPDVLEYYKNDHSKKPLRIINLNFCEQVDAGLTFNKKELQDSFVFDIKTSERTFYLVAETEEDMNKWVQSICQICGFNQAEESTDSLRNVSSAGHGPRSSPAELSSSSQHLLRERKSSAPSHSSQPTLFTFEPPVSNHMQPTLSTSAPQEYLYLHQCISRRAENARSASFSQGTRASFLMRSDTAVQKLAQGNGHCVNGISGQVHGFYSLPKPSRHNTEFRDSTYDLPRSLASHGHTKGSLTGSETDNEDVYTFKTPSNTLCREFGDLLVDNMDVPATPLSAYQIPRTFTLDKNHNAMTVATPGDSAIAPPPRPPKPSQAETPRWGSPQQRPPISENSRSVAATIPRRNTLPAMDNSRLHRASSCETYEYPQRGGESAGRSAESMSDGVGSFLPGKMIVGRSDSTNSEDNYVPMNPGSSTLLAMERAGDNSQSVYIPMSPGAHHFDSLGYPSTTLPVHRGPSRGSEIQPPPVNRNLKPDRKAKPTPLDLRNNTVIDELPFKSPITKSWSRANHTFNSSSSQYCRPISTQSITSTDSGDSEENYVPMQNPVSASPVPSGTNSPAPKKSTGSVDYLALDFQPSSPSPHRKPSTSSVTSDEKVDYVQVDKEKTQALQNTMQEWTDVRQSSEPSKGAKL
UniProt O14976, sequence (O14976 whole entry, looked up): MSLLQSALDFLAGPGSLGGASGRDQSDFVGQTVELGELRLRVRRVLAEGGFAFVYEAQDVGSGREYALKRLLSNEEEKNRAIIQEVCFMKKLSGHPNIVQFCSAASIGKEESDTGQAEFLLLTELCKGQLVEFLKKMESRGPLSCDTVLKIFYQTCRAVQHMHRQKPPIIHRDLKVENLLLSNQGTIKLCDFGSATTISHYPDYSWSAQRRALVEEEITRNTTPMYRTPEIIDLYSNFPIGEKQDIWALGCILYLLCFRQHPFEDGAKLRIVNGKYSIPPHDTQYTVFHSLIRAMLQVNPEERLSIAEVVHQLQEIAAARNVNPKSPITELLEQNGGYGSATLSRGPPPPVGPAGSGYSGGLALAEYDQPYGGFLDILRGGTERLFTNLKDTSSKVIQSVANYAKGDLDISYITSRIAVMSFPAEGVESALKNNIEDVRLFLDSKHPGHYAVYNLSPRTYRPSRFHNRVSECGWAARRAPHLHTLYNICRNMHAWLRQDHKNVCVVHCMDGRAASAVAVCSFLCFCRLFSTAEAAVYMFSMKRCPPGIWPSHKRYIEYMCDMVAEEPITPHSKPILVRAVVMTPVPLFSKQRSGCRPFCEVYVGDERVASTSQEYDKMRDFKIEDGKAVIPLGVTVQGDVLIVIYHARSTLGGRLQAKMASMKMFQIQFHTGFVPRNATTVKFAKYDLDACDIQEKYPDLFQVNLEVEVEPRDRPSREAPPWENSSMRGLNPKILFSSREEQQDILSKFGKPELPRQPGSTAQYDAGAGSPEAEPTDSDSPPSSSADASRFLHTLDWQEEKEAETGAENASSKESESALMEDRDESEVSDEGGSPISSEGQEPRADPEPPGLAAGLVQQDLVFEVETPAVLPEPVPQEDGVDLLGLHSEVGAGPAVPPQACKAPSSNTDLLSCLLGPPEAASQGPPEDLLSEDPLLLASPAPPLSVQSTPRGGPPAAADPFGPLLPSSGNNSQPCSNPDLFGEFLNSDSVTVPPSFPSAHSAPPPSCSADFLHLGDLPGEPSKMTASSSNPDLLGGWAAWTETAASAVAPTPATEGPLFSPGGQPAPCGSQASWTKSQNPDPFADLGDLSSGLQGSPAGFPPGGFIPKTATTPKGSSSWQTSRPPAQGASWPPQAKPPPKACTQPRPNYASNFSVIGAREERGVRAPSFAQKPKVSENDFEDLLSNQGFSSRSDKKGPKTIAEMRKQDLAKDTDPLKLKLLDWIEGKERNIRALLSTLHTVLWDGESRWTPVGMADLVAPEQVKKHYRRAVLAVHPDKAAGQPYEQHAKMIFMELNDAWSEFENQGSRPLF
UniProt Q53R41, sequence (Q53R41 whole entry, looked up): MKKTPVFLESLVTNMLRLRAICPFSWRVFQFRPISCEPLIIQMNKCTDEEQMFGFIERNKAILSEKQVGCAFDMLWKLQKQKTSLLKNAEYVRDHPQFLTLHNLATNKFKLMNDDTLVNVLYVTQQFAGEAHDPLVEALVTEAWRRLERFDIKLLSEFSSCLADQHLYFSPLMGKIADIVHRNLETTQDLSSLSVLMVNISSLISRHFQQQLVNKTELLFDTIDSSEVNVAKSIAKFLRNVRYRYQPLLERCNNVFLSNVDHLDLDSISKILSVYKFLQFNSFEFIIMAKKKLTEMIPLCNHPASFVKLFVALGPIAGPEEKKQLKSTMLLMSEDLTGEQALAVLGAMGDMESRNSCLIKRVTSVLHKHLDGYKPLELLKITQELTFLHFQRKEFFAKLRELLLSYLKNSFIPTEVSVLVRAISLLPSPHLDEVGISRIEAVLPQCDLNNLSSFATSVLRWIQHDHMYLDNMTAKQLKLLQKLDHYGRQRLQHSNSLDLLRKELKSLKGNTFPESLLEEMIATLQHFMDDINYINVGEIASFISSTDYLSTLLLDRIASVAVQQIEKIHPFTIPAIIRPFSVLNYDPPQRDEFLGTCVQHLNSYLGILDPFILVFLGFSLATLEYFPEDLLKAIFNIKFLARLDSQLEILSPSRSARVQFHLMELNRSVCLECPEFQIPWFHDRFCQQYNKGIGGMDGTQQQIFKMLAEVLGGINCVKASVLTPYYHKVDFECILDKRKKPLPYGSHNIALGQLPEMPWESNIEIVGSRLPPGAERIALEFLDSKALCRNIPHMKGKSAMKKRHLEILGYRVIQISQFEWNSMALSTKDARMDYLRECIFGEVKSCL

Target	log2 fold change [1]	log2 fold change [2]	log2 fold change [3]	log2 fold change [4]	log2 fold change [5]
GPKOW (UniProt Q92917)	-0.133	0.078	0.076	0	-0.015
FCF1 (UniProt Q9Y324)	–	–	-0.362	0.248	–
FCHO1 (UniProt O14526)	–	0.013	0.125	0.022	-0.065
HNRNPUL1 (UniProt M0R247)	–	0.079	–	0.204	0.122
FUBP3 (UniProt Q96I24)	0.009	0.002	0.017	0.065	0.006
GREB1 (UniProt Q4ZG55)	–	0.095	0.175	0.037	-0.1
FOXO3 (UniProt O43524)	–	0.065	0.012	0.125	-0.039
GAK (UniProt O14976)	–	0.095	-0.032	0.078	-0.209
HS1BP3 (UniProt Q53T59)	-0.046	0.087	-0.001	–	-0.203
GSE1 (UniProt Q14687)	-0.151	0.029	0.008	–	1.45 (active)
HSPA8 (UniProt E9PK54)	0.004	-0.108	0.037	0.099	-0.001
FASTKD1 (UniProt Q53R41)	-0.038	0.151	0.013	0.204	0.07
HRC (UniProt P23327)	0.026	-0.042	0.055	0.014	0.033
HDAC2 (UniProt Q92769)	0.022	0.042	0.08	-0.002	0.111
GEMIN2 (UniProt O14893)	0.044	0.013	-0.049	–	0.025
GPS2 (UniProt Q13227)	0.015	–	0	0.039	–
GDI1 (UniProt P31150)	-0.025	0.054	0.043	-0.022	-0.025
FUCA1 (UniProt P04066)	-0.001	0.058	0.03	0.018	0.053
HNRNPK isoform 3 (UniProt P61978)	0.014	–	0.074	0.061	–
GOLGA8R (UniProt I6L899)	0.106	0.211	0.326	0.043	-0.003
IDH3A isoform 2 (UniProt P50213)	0.118	0.251	–	-0.069	-0.059
IGF2 isoform 3 (UniProt P01344)	–	–	0.077	–	–
FIZ1 (UniProt Q96SL8)	–	-0.297	-0.097	–	0.044
FYB1 isoform 3 (UniProt O15117)	-0.09	–	0.005	-0.017	–
HMGCR isoform 3 (UniProt P04035)	-0.011	0.034	0.045	0.111	0.043
GAB2 (UniProt Q9UQC2)	–	0.153	-0.059	0.396	-0.034
HECTD1 (UniProt Q9ULT8)	0.009	0	0.098	0.051	-0.004
ICMT (UniProt O60725)	0.047	–	0.115	0.07	–
GDE1 (UniProt Q9NZC3)	-0.019	0.037	0.025	-0.078	-0.055
